SMILES strings stand for the structures. Inconclusive results are not listed. The source made the active and inactive calls. Rule for the calls: active = hit-call score of the fitted dose curve at least 0.9, where 1 is the maximum; inconclusive = response in the unintended direction; inactive = score below 0.9.

Sequence of human Dopamine Transporter (DAT), SLC6A3 (gene 6531) (Q01959 whole entry, looked up): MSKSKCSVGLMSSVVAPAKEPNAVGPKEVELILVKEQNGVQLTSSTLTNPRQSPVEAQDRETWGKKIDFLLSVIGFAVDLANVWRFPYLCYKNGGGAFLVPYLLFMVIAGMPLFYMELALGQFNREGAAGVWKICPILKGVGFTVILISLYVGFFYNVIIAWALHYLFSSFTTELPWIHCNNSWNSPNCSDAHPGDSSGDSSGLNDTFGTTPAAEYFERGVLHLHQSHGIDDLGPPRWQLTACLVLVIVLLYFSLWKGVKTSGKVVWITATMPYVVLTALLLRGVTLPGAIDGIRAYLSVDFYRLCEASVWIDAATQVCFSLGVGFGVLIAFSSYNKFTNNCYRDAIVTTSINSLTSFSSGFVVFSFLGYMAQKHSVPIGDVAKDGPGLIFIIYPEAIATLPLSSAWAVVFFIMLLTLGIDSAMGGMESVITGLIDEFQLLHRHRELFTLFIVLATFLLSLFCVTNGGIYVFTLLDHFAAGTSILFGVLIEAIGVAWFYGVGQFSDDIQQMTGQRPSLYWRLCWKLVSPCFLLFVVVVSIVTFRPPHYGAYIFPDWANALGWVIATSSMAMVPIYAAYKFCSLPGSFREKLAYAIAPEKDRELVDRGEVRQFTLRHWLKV

The assay concerns the target human Dopamine Transporter (DAT), SLC6A3 (gene 6531) (UniProt Q01959). Description: NVS_TR_hDAT: NovaScreen (NVS) Transporter Assay for human Dopamine Transporter (DAT) (AID 2283374).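 Note: activity means loss of bound radioligand signal relative to DMSO.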 Here is the method:
NVS_TR_hDAT is a biochemical, single-readout assay that uses extracted gene-proteins in a cell-free assay. Measurements were taken 1 hour after chemical dosing in a 96-well plate.NVS_TR_hDAT is one of one assay component(s) measured or calculated from the NVS_TR_hDAT assay. It is designed to make measurements of radioligand binding, a form of binding reporter, as detected with scintillation counting signals by Filter-based radiodetection technology.Data from the assay component NVS_TR_hDAT was analyzed into 1 assay endpoint. This assay endpoint, NVS_TR_hDAT, was analyzed in the positive analysis fitting direction relative to DMSO as the negative control and baseline of activity. Using a type of binding reporter, loss-of-signal activity can be used to understand changes in the binding as they relate to the gene SLC6A3. Furthermore, this assay endpoint can be referred to as a primary readout, because the performed assay has only produced 1 assay endpoint. To generalize the intended target to other relatable targets, this assay endpoint is annotated to the transporter intended target family, where the subfamily is neurotransmitter transporter.
Binding assays used specific radioligands (tritiated, iodinated) with non-radioactive competitive displacement ligands in agonist or antagonist protocols (as indicated) and various reference compounds and inhibitors to titrate specific binding to receptors and transporters. Most enzyme assays (CYPs, kinases, phosphatases, proteases, HDACs) used recombinant protein and specific substrates (fluorescence mostly, some colorimetric and radioactive) and inhibitors, followed by a biochemical separation of substrate and product. All assays for the biochemical HTS were initially run in duplicate at a single concentration (10 uM for CYP450 assays and 25 uM for all others). […] Each assay was run with positive and negative controls, and concurrent controls on every plate. The follow-up (secondary) screen tested active chemical-pairs in concentration series, as well as a few additional assays not tested in the primary screen, some selected negative inactives, and several cases re-run in the concentration series for confirmatory purposes.
In the case of `Cc1cc(SC2=C(O)C[C@@](CCc3ccc(N)cc3)(C(C)C)OC2=O)c(C(C)(C)C)cc1CO`, the compound was classed as inactive.

As a reminder, the AC50 is the concentration giving half of the maximal activity seen. For the compound `O=C1OC(c2ccc(O)cc2)(c2ccc(O)cc2)c2ccccc21`, the concentration at half-maximal activity (AC50) was 6.6 µM (active).

As for `CN(C)C(=O)NC1(c2ccccc2)CCN(CCC[C@]2(c3ccc(Cl)c(Cl)c3)CCCN(C(=O)c3ccccc3)C2)CC1`, the half-maximal activity concentration (AC50) is 0.418 µM (active).

`CN(C)CCCN1c2ccccc2Sc2ccc(Cl)cc21`: the AC50 is 4.24 µM (active).

In the case of `CSc1ccc(Oc2ccc(S(N)(=O)=O)cc2CN(C)C)cc1C`, the AC50 was 4.52 µM (active).

As for `CCCCC(CC)COP(=O)(OCC(CC)CCCC)OCC(CC)CCCC` (stereo not given), the compound was called inactive.

`CC(COCC(C)OC(=O)c1ccccc1)OC(=O)c1ccccc1` (stereo not given): the AC50 was 19.2 µM (active).

As to `CC(C)NCC(O)c1ccc(O)c(O)c1` (stereo not given), the AC50 was 11.1 µM (active).

Take `CCc1nc(N)nc(N)c1-c1ccc(Cl)cc1`: the AC50 was 0.754 µM (active).

Consider `O=C(N[C@@H](c1ccccc1)[C@@H]1CCCCN1)c1cccc(C(F)(F)F)c1Cl`, for which the AC50 is 12.2 µM (active).

`CC(C)OC(=O)C(C)(C)Oc1ccc(C(=O)c2ccc(Cl)cc2)cc1`: the compound was called inactive.

As to `O=C1NC(=O)C(c2ccccc2)(c2ccccc2)N1`, the AC50 was 5.81 µM (active).

On to `Cc1cc(Cc2ccc(N)c(C)c2)ccc1N`, for which the AC50 was 8.53 µM (active).

Take `CCCCCCCCCCCCCCOS(=O)(=O)O`: the AC50 is 41 µM (active).

Take `Cn1cnc2c1c(=O)[nH]c(=O)n2C`: the compound was called inactive.

The values above are taken from PubChem BioAssay (EPA / NIEHS).
